Source: PubChem
The list is not random: actives were taken first. Their share in the collection is about 18%.
PLK1 PBD block – blocks phosphopeptide binding to human PLK1 polo-box domain; AID 720504; 2.8% of 360,000 active; Potency, µM, for inactives: max response, negative = inhibition, most hits filed as inhibitors; P53350; Plk1 PBD binding of FITC phosphopeptide, fluorescence polarization; further: series mostly up to about 57 µM; nearly all actives have a fitted effect of over 65% in size
TDP1 inh – TDP1 (human) enzyme inhibition; recombinant TDP1, AlphaScreen DNA substrate cleavage; Potency, µM (top dose mostly 130 µM), for the others: top-dose activity change, negative = inhibition, hits mostly inhibitors; Q9NUW8; 0.28% of 350,000 active; further: nearly all actives have a fitted effect of over 40% in size
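AlphaScreen read-out: signal falls as enzyme removes the 3' tyrosine-FITC from a 5'-biotinylated DNA oligo (15 nM, 5 min, RT). Enzyme was E. coli-made recombinant Tdp1 at 1 nM, exposed to compound for 15 min beforehand; beads 10 ug/ml, 10 min.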
KAT2A inh – inhibitors of human GCN5L2 histone acetyltransferase; AID 504327; GCN5L2 HAT assay, ThioGlo1 CoA-SH fluorescence; Q92830; Potency, µM (titrated, usually from 58.9 µM), for the others: at the top dose activity change, negative = inhibition, hits mostly inhibitors; 0.21% of 390,000 active
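qHTS, 1536-well. 20nM enzyme, pH 7.5 HEPES/EDTA/Tween-20 buffer; 15 min compound preinc., RT. Start: 75uM H3(1-25), 70uM AcCoA, 50uM ThioGlo1. Read Ex340/Em540 at t=0 (autofluorescence flag) and t=20 min.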
TDP1 cell CPT – growth inhibition of DT40 Tdp1-/-;hTDP1 cells with camptothecin (screen for TDP1 inhibitors) | 12% of 420,000 active | AID 686979 | chicken DT40 Tdp1-/-;hTDP1 cells + 20 nM CPT, ATP luminescence, 48 h | Potency, µM (series often up to 46.2 µM), without a hit: top-dose activity change, negative = growth inhibition, most hits filed as inhibitors; further: nearly all actives have a fitted effect of over 55% in size
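Chicken DT40 Tdp1-/- cells stably complemented with human TDP1 were seeded at 400 cells/well in medium containing 20 nM camptothecin, exposed to pin-transferred compounds, and grown at 37 °C for at least 48 hr. Viability was read as ATP luminescence.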
VDR inh – vitamin D3 receptor (human) inhibition; P11473; VDR-SRC2-3 peptide fluorescence polarization, 2 h; Potency, µM, without a hit: max response, negative = inhibition, hits mostly inhibitors; 0.93% of 400,000 active
Target sequence (P11473 whole entry, looked up): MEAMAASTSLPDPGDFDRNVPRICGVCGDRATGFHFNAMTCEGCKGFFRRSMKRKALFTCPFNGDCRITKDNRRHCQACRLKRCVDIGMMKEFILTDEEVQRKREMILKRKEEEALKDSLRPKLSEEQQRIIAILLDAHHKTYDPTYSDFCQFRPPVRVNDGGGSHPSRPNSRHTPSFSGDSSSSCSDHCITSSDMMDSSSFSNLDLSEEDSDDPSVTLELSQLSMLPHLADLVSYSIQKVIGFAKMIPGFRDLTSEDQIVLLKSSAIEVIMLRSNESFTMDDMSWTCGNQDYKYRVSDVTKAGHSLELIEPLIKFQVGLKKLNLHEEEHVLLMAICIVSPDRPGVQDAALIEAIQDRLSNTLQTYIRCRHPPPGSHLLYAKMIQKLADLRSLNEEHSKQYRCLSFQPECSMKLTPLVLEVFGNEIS
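VDR–SRC2-3 interaction, FP format. Cmpds 23 nl via pintool, brief spin, 2 h ambient incubation.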
DT40 TDP1 no CPT – qHTS for Inhibitors of human tyrosyl-DNA phosphodiesterase 1 (TDP1): qHTS in cells in absence of CPT; DT40 Tdp1-/- hTDP1 cells, no CPT, ATP luminescence, 48 h; 15% of 420,000 active; Potency, µM (titrated, usually from 46.2 µM), without a hit: at the highest dose activity change, negative = growth inhibition, actives largely listed as inhibitors; further: nearly all actives have a fitted effect of over 55% in size
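Luminescent ATP content (CellTiter-Glo) served as the growth readout. Knockout chicken DT40 cells expressing human TDP1 were exposed to compounds without camptothecin for a minimum 48 hr at 37 °C.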
Numbers without * were called inactive; ? = inconclusive; nt = not tested or not shown; [ ] = another dose, or the depositor's remark. The call rests on the fitted dose curve; in most records, active means well fitted curve in the direction sought with a large enough effect; inconclusive means small, poorly fitted or top-dose-only effect, or another doubt; inactive means no such curve, though single readings can be large; an effect the other way counts as inactive or inconclusive. On the % scale 0 is the no-effect control and ±100 the full control effect; potency means the concentration at half of the fitted maximal effect.

SMILES	PLK1 PBD block	TDP1 inh	KAT2A inh	TDP1 cell CPT	VDR inh	DT40 TDP1 no CPT
COc1ccc(C2Nc3ccccc3C(=O)N2Cc2ccco2)cc1COc1ccc(F)cc1 (stereo not drawn)	-19%	-5%	4%	?	-5%	?
CCOC(=O)C1CCN(C(c2ccc(OCC)cc2)c2c(O)cc(C)n(CCOC)c2=O)CC1 (stereo not drawn)	nt	-5%	-3%	-10%	?	-14%
CC1CCC(C(C)C)C(=O)/C1=C/c1ccc(N)cc1 (stereo not drawn)	24µM*	nt	-8%	15µM*	?	13µM*
Clc1ccc(OCCCCCN2CCCC2)c(Br)c1	2%	-5%	2%	?	-1%	23µM*
Cc1ccc2c(c1)C(=O)C(=O)N2CCCOc1ccccc1C	?	6%	-1%	3.3µM*	40µM*	2.9µM*
CC(=O)c1ccc(N2CCN(C(=O)C3CCN(S(=O)(=O)c4c(C)noc4/C=C/c4ccccc4F)CC3)CC2)cc1	nt	3%	0%	?	1%	10µM*
O=C(N/N=C/C(Cl)=C/c1ccccc1)c1ccccc1F	-7%	2%	0%	?	-3%	?
Cc1ccc(-c2nc(NC(=O)CSc3nc(C)nc4sc5c(c34)CCCC5)ns2)cc1	nt	2%	-2%	12µM*	14%	6.5µM*
Cc1cc(=O)c2cc(Br)ccc2[nH]1	0%	1%	-23%	6.5µM*	5%	6.5µM*
Cc1ccc(N2CC(NC(=O)C3CC3)CC2=O)cc1C (stereo not drawn)	nt	5%	-2%	23%	3%	-8%
Cc1cccc(C(=O)Nc2cccc(C(=O)N/N=C/c3ccccn3)c2)c1	-20%	nt	-23%	-16%	-6%	?
Cc1csc(NC(=O)Cc2ccc(F)cc2)n1	6%	nt	0%	9%	6%	-6%
CCN(CC)CCOC(=O)c1ccc(NC(=O)CSc2nnc(-c3cccs3)n2CC)cc1	5%	nt	nt	-15%	-13%	2%
Cn1c(=O)c(C(=O)COC(=O)c2cc(C(F)(F)F)nc3c(C(F)(F)F)cccc23)c(N)n(Cc2ccccc2)c1=O	nt	6%	nt	nt	nt	nt
COc1ccc(N2CCN(C(CNS(=O)(=O)c3c(C)cc(C)cc3C)c3ccco3)CC2)cc1 (stereo not drawn)	nt	5%	-20%	?	5%	26µM*
O=C1O[C@@H]([C@@H](O)CO)[C@@H](O)[C@H]1O	nt	-13%[56.1 µM]	5%	nt	-20%	nt
Cc1nc2ccc(C(=O)OC(C)C(=O)c3c(C)[nH]c4ccccc34)cc2nc1C (stereo not drawn)	nt	nt	nt	?	nt	13µM*
COC(=O)C1(C)COP(=O)(Nc2ccc(OC)cc2)OC1 (stereo not drawn)	-7%	nt	nt	-27%	nt	-28%
CC(=O)c1cccc(NC(=O)COc2ccc3oc(=O)cc(C)c3c2)c1	-2%	nt	-1%	18µM*	-22%	?
CCC(C)NC(=O)c1ccc(CSCc2ccccc2Cl)o1 (stereo not drawn)	-6%	nt	-1%	?	-15%	?
COc1ccccc1NC(=O)Cc1nnc(SCC(=O)Nc2ccccc2F)n1C	12µM*	0%	-1%	16µM*	?	?
CCOc1ccc(NC(=O)CC2C(=O)N(c3ccc(C)cc3)C(=O)N2CCC2=CCCCC2)cc1 (stereo not drawn)	nt	6%	-7%	?	-5%	?
N=C(SC1CC(=O)N(c2ccc(F)cc2)C1=O)N1N=C(c2ccccc2)CC1c1ccccc1 (stereo not drawn)	-15%	9%	0%	16µM*	-10%	?
O=C(Cc1cccs1)N1CCN=C1SCc1ccc(Br)cc1	-2%	1%	-18%	?	-7%	?
CCCOC(=O)c1ccccc1O	nt	nt	-6%	-9%	8%	-24%
